Sfp PPTase inh – qHTS Assay for Inhibitors of Bacillus subtilis Sfp phosphopantetheinyl transferase (PPTase); 4'-phosphopantetheinyl transferase ffp (Bacillus subtilis), Q9F4F7; Biochemical Sfp PPTase activity, qHTS; Potency, µM, most hits filed as inhibitors; hit rate 3.5% among 310,000; AID 1490, 2009;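 also: the enzyme is Sfp with the accession as filed and its product quenches rhodamine fluorescence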
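After 15 min at room temperature with compound, 15 nM Sfp received 5 uM rhodamine-CoA plus 12.5 uM BHQ-2-ybbR (50 mM Hepes pH 7.6, 10 mM MgCl2). Rate came from the fluorescence difference over 30 min, ex 525/em 598 nm.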
VDR inh – Inhibitors of the vitamin D receptor (VDR): qHTS; hit rate 0.93% among 400,000; VDR-SRC2-3 peptide fluorescence polarization, 2 h; Vitamin D3 receptor (Homo sapiens), P11473; AID 504847, 2011; Potency, µM, actives largely listed as inhibitors
Target sequence (P11473 whole entry, looked up): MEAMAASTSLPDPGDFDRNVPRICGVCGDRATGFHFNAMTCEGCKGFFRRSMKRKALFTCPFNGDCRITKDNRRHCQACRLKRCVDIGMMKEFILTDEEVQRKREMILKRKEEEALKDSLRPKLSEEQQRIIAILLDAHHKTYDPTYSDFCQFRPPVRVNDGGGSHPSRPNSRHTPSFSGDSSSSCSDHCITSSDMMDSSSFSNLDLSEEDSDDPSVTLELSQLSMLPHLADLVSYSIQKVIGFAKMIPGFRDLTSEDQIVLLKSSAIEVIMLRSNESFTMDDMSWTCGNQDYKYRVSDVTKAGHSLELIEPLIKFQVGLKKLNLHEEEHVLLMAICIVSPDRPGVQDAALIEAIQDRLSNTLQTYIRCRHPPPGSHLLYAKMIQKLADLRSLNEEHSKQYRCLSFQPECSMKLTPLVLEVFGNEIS
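Measured by FP: displacement of SRC2-3 coactivator peptide from VDR by library compounds, following a two-hour ambient incubation.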
GRP78 ERSR act – qHTS for Inducers of the Endoplasmic Reticulum Stress Response (ERSR) in Human Glioma: qHTS; hit rate 0.02% among 420,000; Potency, µM, actives largely listed as activators; U87-MG GRP78 promoter luciferase reporter, 16 h; also: series mostly up to about 76 µM; nearly all actives have a fitted effect of over 35% in size
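Stably transfected U87-MG glioma cells carrying a GRP78-based luciferase sensor; 16 h compound incubation. Luminescence end-point read 10 min after Bright-Glo addition at room temperature.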
12-LOX inh – Primary qHTS assay for inhibitors of human arachidonate 12S-lipoxygenase (ALOX12): Round 2. Polyunsaturated fatty acid lipoxygenase ALOX12 (Homo sapiens), P18054. purified 12hLO, xylenol orange hydroperoxide absorbance. Potency, µM (series often up to 108 µM), actives largely listed as inhibitors. hit rate 1.1% among 580,000
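Purified human 12hLO (150 nM final) in 25 mM Hepes, 0.01% Triton X-100, pH 7.0 was preincubated 15 min at room temperature with compound. Then 40 uM arachidonic acid was added, 30 min. Hydroperoxide was read by Fe-XO absorbance ratio 573/405 nm.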
G9a block – qHTS Assay for Inhibitors of Histone Lysine Methyltransferase G9a; G9a H3K9 monomethylation, AlphaScreen, 2 h; Potency, µM (titrated, usually from 102 µM), actives largely listed as inhibitors; Histone-lysine N-methyltransferase EHMT2 (Homo sapiens), Q96KQ7; AID 504332, 2011; hit rate 8.8% among 350,000; also: nearly all actives have a fitted effect of over 75% in size
Target sequence (Q96KQ7 913-1193 limits assumed): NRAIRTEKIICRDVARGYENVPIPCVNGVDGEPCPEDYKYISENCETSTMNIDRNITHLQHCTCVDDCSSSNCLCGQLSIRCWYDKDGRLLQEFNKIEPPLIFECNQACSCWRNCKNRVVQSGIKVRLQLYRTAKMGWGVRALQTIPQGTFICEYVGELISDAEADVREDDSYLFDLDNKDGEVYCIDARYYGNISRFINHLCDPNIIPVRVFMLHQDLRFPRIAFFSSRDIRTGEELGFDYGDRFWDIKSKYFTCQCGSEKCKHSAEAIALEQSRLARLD
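G9a (20 nM) preincubated 15 min RT with compounds, then 500 nM biotinylated H3K9 peptide and 20 uM SAM added; 2 h RT reaction. Monomethyl-H3K9 product detected by AlphaScreen with anti-H3K9me1 antibody, streptavidin donor and anti-rabbit IgG acceptor beads.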
Numbers stand for hits; - = inactive; ? = inconclusive; . = not tested or not shown; ! = repeats disagree; [ ] = dose if it differs, or a comment. The entries come from a sample that favours hits as a whole. Calls follow the shape of the dose curve; as a rule, active = well fitted curve in the direction sought with a large enough effect; inconclusive = small, poorly fitted or top-dose-only effect, or another doubt; inactive = no such curve, though single readings can be large; an effect the other way counts as inactive or inconclusive.

SMILES | Sfp PPTase inh | VDR inh | GRP78 ERSR act | 12-LOX inh | G9a block
CCOc1ccc2nc(SCC3CC3(Cl)Cl)[nH]c2c1 (centres undefined) | - | - | - | ? | 45µM
N#Cc1sc2nc(-c3cccs3)cc(-c3ccc(Cl)cc3)c2c1N | - | - | - | ? | -
C=CCN1C(=O)COc2ccc(NC(=O)c3cc(=O)c4cc(Cl)ccc4o3)cc21 | . | . | . | - | .
COc1cc(/C=N/NC(=S)Nc2cccc(C(=O)O)c2)ccc1O | - | - | - | - | ?
COc1ccc(NC(=O)c2cn(-c3ccccc3)nc2-c2ccncc2)cc1 | - | - | - | - | -
CSCCC1Nc2ccc(S(=O)(=O)N3CCOCC3)cc2NC1=O (centres undefined) | - | - | - | - | 3.2µM
Nc1cc(N)cc(Cc2ccccc2)c1 | . | . | - | ? | .
CC(=O)c1ccc(Nc2nc(=O)c3cccnc3s2)cc1 | - | - | - | - | ?
O=c1cc(-c2cccnc2)oc2c1ccc1ccccc12 | - | - | - | - | -
CC#CCn1cc2c3c(cccc31)[C@H](CC(C)C)N[C@H](C(=O)N1CCN(CCO)CC1)C2 | . | . | . | - | .
COc1ccc(C(C)=O)cc1COC(=O)Cc1ccc(Br)cc1 | . | . | . | - | .
Cc1cc(N/N=C/c2ccc(N(C)C)cc2)c2ccccc2n1 | - | - | - | - | 56.2µM
COc1ccc(-c2ccc(CCC(=O)O)n2NC(=O)c2cccs2)cc1 | - | - | - | - | 14.1µM
CN(C)c1ccc(C2/C(=C(/O)c3ccc(Br)cc3)C(=O)C(=O)N2C)cc1 (centres undefined) | - | - | - | 5.6µM | 40µM
Cc1ccccc1CN1CCC(CNC(=O)c2cccc3c2SCCC3=O)CC1 | . | . | . | - | .
Cc1ccc(S(=O)(=O)NC[C@H]2OC[C@@H](NCc3ccncc3)[C@@H]2O)cc1 | . | . | . | - | .
O=C1NCCCCCCN(Cc2ccc(C(F)(F)F)cc2)[C@H]2CCC[C@@H]12 | . | . | . | - | .
CCOc1ccc2nc(NC(=O)c3cnc(C)cn3)sc2c1 | - | - | - | - | 45µM
COc1ccc(C(=O)N2CCOCC3(CN(Cc4ccccc4)C3)C2)c(OC)n1 | . | . | . | - | .
Cc1ccc(C)c(NC(=O)COC(=O)c2nc(-c3ccccc3)oc2C)c1 | . | . | . | - | .
CCOc1ccc(CN2CCNC(=O)C2CC(=O)NCCCOc2cccnc2)cc1 (centres undefined) | - | - | - | - | ?
COCCCNC(=S)N/N=C/c1ccc2ccccc2c1 | - | - | - | - | 50µM
CN(C)c1ccc(NC(=O)CN2CCN(CC(=O)Nc3ccc(Br)cc3)CC2)cc1 | . | - | - | - | 8.9µM
O=C(NCc1ccccn1)c1coc(=O)c(Br)c1 | ? | - | - | - | ?
CCCCn1c(/C=C/c2ccco2)nc2ccccc21 | - | - | - | ? | 8.9µM
SMILES | Sfp PPTase inh | VDR inh | GRP78 ERSR act | 12-LOX inh | G9a block
Cn1c(=O)c2c(nc(N3CCN(c4cccc(Cl)c4)CC3)n2Cc2ccc(F)cc2)n(C)c1=O | . | . | . | - | .
Cc1ccc(C(=O)C2=C(O)C(=O)N(CCN3CCOCC3)C2c2ccccn2)o1 (centres undefined) | - | . | . | . | 2.2µM
CCOC(=O)CSC1=C(C#N)C(=O)NC2(CCCCC2)S1 | 50µM | 79µM | - | ? | 32µM
CCc1cc(=O)oc2c(C)c(OCc3ccc(OC)cc3)ccc12 | . | . | . | - | .
Cc1ccc2[nH]c(=O)c(C(c3nnnn3C3CCCC3)N(Cc3cccnc3)Cc3ccco3)cc2c1 (centres undefined) | - | - | - | ? | -
O=C(Nc1ccc(SC2CCCC2)cc1)C1CC1 | . | . | . | - | .
O=C(Nc1ccc2cc[nH]c2c1)C(=O)NC1CCCCC1 | . | . | . | - | .
Cc1cc(NC(=O)c2cc(-c3ccc[nH]3)n[nH]2)ccc1F | . | . | . | - | .
O=C(C1CCCN(Cc2ccccc2F)C1)N1CCCC1 (centres undefined) | - | - | - | ? | 40µM
O=C(CN1CCCCCC1)Nc1cccc(NC(=O)CN2CCCCCC2)c1 | - | - | - | ? | -[0.501 µM]
COc1cc(OC)c(-n2cc(-c3ccc(OC)c(OC)c3)[nH]c2=S)cc1Cl | - | - | - | ? | 32µM
O=C1c2ccccc2C(=O)N1CCSc1n[nH]c(=S)s1 | 50µM | ? | - | ? | 1.3µM
CCN1C=C(Cc2ccc(OC)cc2)C2=C(C1)C(c1ccc(OC)cc1)C(C#N)=C(N)O2 (centres undefined) | - | - | - | 18µM | ?
O=C(O)CC(c1ccccc1)c1ccc2c(c1)OCO2 (centres undefined) | . | . | - | - | .
CCC1c2nccn2CCCN1C(=O)c1ccc(OC)nc1OC (centres undefined) | . | . | . | - | .
CSC1=NC(=O)/C(=C/c2ccc(SC)cc2)S1 | - | - | - | - | -
CO/N=C\C[C@@H]1C=C[C@H](OC(C)=O)[C@H](COC(C)=O)O1 | - | . | - | . | .
Cc1cc2oc(C(=O)N(Cc3ccc(N(C)C)cc3)CC3CCCO3)c(C)c2cc1Cl (centres undefined) | . | - | - | - | 14.1µM
O=c1cc(-c2ccc(O)c(O)c2)oc2c1ccc1ccccc12 | . | - | - | 0.355µM | ?
O=C(N/N=C/c1cccs1)c1ccccn1 | 50µM | - | - | - | 6.3µM
COc1ccc(S(=O)(=O)Nc2ccc(N(C)C(C)=O)cc2)cc1 | - | - | - | - | -
CCN(c1ccccc1)S(=O)(=O)c1ccc(Cl)c(NC(=O)COC(=O)c2cc(O)c3ccccc3c2O)c1 | 45µM | . | . | . | ?
CCOc1cc2c(cc1CNC(=O)c1cc(S(N)(=O)=O)ccc1Br)OC(C)C2 (centres undefined) | . | . | . | - | .
Cc1ccc2cc(C(=O)O)c(C)nc2c1 | - | - | - | ? | 50µM
CCNc1ccc(C(=O)OC(C(=O)NC(N)=O)C(C)C)cc1[N+](=O)[O-] (centres undefined) | - | - | - | - | -
SMILES | Sfp PPTase inh | VDR inh | GRP78 ERSR act | 12-LOX inh | G9a block
COc1ccc(S(=O)(=O)N2CCC(c3nnc(-c4ccccc4C)o3)CC2)c(OC)c1 | . | - | - | - | 8.9µM
CCOC(=O)c1[nH]c2ccccc2c1NC(=S)Nc1ccccc1 | ? | - | - | ? | 45µM
O=C(CC1C(=O)N(c2ccccc2)C(=O)N1Cc1ccco1)Nc1ccccc1 (centres undefined) | - | - | - | - | ?
Cc1ccc(C2NNC(=O)C2NC(=O)c2ccccc2)cc1 (centres undefined) | - | - | - | 25µM | 2.2µM
COc1cc(C(=O)Nc2ccc(N3CCOCC3)cc2)ccc1OCc1c(C)noc1C | - | - | - | - | 50µM
Cc1ccc2c(C)cc(=S)[nH]c2c1 | - | - | - | ? | 50.1µM
CCCSC1=C(C#N)C(c2ccccc2OCC)CC(=O)N1 (centres undefined) | - | - | - | - | ?

Screening data as filed in PubChem.
